HT1080-NT tox = kills 2HG-producing HT-1080-NT fibrosarcoma cells; Potency, µM (titrated, usually from 46.1 µM), actives largely listed as cytotoxic; HT-1080-NT fibrosarcoma viability, CellTiter-Glo ATP luminescence, 48 h; hit rate 1.6% among 360,000;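 also: NT is the 2HG producing partner of a matched IDH1 knockdown line; nearly all actives have a fitted effect of over 55% in size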
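Viability of the 2HG-overproducing fibrosarcoma line after 48 hours of compound exposure at 37 degrees C was determined by luminescence with CellTiter-Glo, and concentration-effect curves were then fitted and categorized.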
HT1080 IDH1KD tx = toxicity to HT-1080 IDH1 knockdown cells (counter line). HT-1080 IDH1 knockdown viability, ATP luminescence, 48 h. Potency, µM (doses to about 46.1 µM), actives largely listed as cytotoxic. hit rate 2% among 360,000. AID 686971
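Using the IDH1-knockdown HT-1080 line run in the same batch and compound series as the NT line, viability after 48 h at 37 °C was determined by CellTiter-Glo luminescence and expressed as % activity.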
TDP1 cell CPT = DT40-hTDP1 cell growth loss with CPT; chicken DT40 Tdp1-/-;hTDP1 cells + 20 nM CPT, ATP luminescence, 48 h; Potency, µM (series often up to 46.2 µM), most hits filed as inhibitors; hit rate 12% among 420,000; AID 686979; also: nearly all actives have a fitted effect of over 55% in size
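Chicken DT40 Tdp1-/- cells stably complemented with human TDP1 were seeded at 400 cells/well in medium containing 20 nM camptothecin, exposed to pin-transferred compounds, and grown at 37 °C for at least 48 hr. Viability was read as ATP luminescence.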
KB-3-1 cytotox = kills parental KB-3-1 adenocarcinoma cells; Potency, µM (series often up to 46.1 µM), actives largely listed as cytotoxic; KB-3-1 viability, CellTiter-Glo ATP luminescence, 72 h; AID 1347075; hit rate 1.4% among 400,000; also: nearly all actives have a fitted effect of over 60% in size
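KB-3-1 cells, DMEM (no phenol red) + 10% FBS; compound by pin transfer, 72 h, 37 °C. Readout: CellTiter-Glo luminescence after 10 min. Data normalized, curve-fitted.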
KB-V1 cytotox = kills drug-selected multidrug resistant KB-V1 cells; KB-V1 MDR cells viability, CellTiter-Glo, 72 h; Potency, µM (top dose mostly 46.1 µM), usual class: cytotoxic; hit rate 3.4% among 400,000; also: nearly all actives have a fitted effect of over 60% in size
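Cytotoxicity via CellTiter-Glo luminescence after 72 h compound exposure at 37 degrees C. Cells: drug-selected KB-V1 line, DMEM phenol-red free plus 10% FBS. Compounds tested at multiple concentrations; normalized data fitted to concentration-effect curves.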
DT40 TDP1 no CPT = qHTS for Inhibitors of human tyrosyl-DNA phosphodiesterase 1 (TDP1): qHTS in cells in absence of CPT | DT40 Tdp1-/- hTDP1 cells, no CPT, ATP luminescence, 48 h | Potency, µM (highest dose often 46.2 µM), most hits filed as inhibitors | hit rate 15% among 420,000; also: nearly all actives have a fitted effect of over 55% in size
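Growth of hTDP1-complemented DT40 Tdp1-knockout cells is measured by ATP luminescence after at least 48 hr compound exposure at 37 °C, with DMSO substituting for the 20 nM CPT used in the parallel screen.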
A number is an active result; – = inactive; ? = inconclusive; · = no result shown; ! = not confirmed by another sample; [ ] = dose if it differs, or a comment. Rows were chosen to be rich in hits. Some 19% of all compounds tested hit in one or more screens of this group. Calls follow the shape of the dose curve; as a rule, active = well fitted curve in the direction sought with a large enough effect; inconclusive = small, poorly fitted or top-dose-only effect, or another doubt; inactive = no such curve, though single readings can be large; an effect the other way counts as inactive or inconclusive.

SMILES	HT1080-NT tox	HT1080 IDH1KD tx	TDP1 cell CPT	KB-3-1 cytotox	KB-V1 cytotox	DT40 TDP1 no CPT
COc1ccc(C2C(C#N)=C(N)Oc3cc(C)n(Cc4ccncc4)c(=O)c32)cc1 (stereo not drawn)	–	–	4.6µM	–	?	2.1µM
COc1ccc(-c2sc3ccccc3c2C#CCO)cc1	–	–	–	?	–	–
COC(=O)c1ccc(C2C(C#N)=C(N)Oc3cc(N)ccc32)cc1 (stereo not drawn)	–	–	0.92µM	–	–	–
COc1cc(C(c2nnnn2C2CCCC2)N2CCc3ccccc3C2)ccc1O (stereo not drawn)	–	–	?	–	?	12µM
CS(=O)(=O)N1CCN(C(=O)C(Sc2ccccc2)c2ccccc2)CC1 (stereo not drawn)	–	–	–	–	–	–
CC(C)[C@H]1c2ccc(F)cc2CC[C@@]1(CCN(C)CCCc1nc2ccccc2[nH]1)OC(=O)C1CC1	·	·	5µM	?	21µM	4.5µM
CCOC(=O)C[C@H]1c2ccccc2S(=O)(=O)N1Cc1cccc(C(F)(F)F)c1	–	–	?	16µM!	10µM!	13µM
COc1cc2c(cc1OC)OC(C)(C)C=C2	·	·	–[9.04 µM]	·	·	–[9.04 µM]
COc1cc(S(=O)(=O)NCCc2c(C)[nH]c3ccccc23)c(C)cc1C	·	·	18µM	–	?	18µM
O=C(N/N=C/C(Br)=C\c1ccccc1)c1cccs1	?	21µM	15µM	–	–	13µM
CN(Cc1ccccc1)C(=O)c1cccc(NC(=O)Cc2cccc([N+](=O)[O-])c2)c1	–	–	?	–	?	23.1µM
Cc1cccc(N2CCN(C(=S)Nc3ccc4nc(N5CCN(C)CC5)cc(C)c4c3)CC2C)c1 (stereo not drawn)	–	–	?	?	–	21µM
O=c1[nH]c(CSc2nnc(-c3ccccc3)n2C2CCCCC2)nc2ccccc12	–	–	?	–	–	21µM
O=C(Cn1cnc2ccccc2c1=O)NNC(=O)c1ccccc1	–	–	–	–	–	–
CCOc1ccc(N2CC(C(=O)Nc3cccc(S(=O)(=O)N4CCCC4)c3)CC2=O)cc1 (stereo not drawn)	–	–	–	–	–	–
Cc1ccc2oc(=O)n(CCNC(=O)Nc3ccccc3Cl)c2c1	·	·	18µM	–	–	?
O=C(c1ccco1)N1CCN(C(=O)c2cnn(-c3cccc(F)c3)c2C2CCNCC2)CC1	–	–	–	–	?	–
Cc1cc(=O)[nH]c2nnc(SCc3ccc(F)cc3)n12	·	·	–	·	·	–
Cc1c(C(=O)NCc2ccc3c(c2)OCO3)sc2nc(-c3ccc(F)cc3)cn12	–	–	?	–	–	16µM
C/C(=N/NC(=O)c1ccco1)c1ccc(Br)s1	–	–	–	–	–	–
CCOC(=O)c1[nH]c(C)c(C(=O)NCCc2ccccc2)c1C	·	·	–	–	–	–
CC1CCCCN1C(=O)c1cc(-c2ccc3c(c2)OCO3)on1 (stereo not drawn)	–	–	–	–	–	–
CCN(c1ccccc1)S(=O)(=O)c1ccc(C(=O)N(CCCN(C)C)c2nc3cc4c(cc3s2)OCO4)cc1	?	?	18µM	–	–	?
CN(CCOc1ccccc1)C(=O)c1ccc(N2CCCC2)c([N+](=O)[O-])c1	–	–	–	–	–	?
COc1ccccc1N1CCN(c2nc3c(S(=O)(=O)c4ccccc4)nnn3c3ccc(Cl)cc23)CC1	·	·	–	–	–	–
SMILES	HT1080-NT tox	HT1080 IDH1KD tx	TDP1 cell CPT	KB-3-1 cytotox	KB-V1 cytotox	DT40 TDP1 no CPT
COc1ccc(NC(=O)CN(C)C(=O)c2ccc3ccccc3c2)cc1	–	–	–	–	–	?
COc1ccc(-c2cc(C(=O)NCc3cccc(Cl)c3)[nH]n2)c(C)c1	–	–	?	–	–	?
CCOc1ccc(Nc2nnc(Cc3ccc(OC)cc3)c(=O)[nH]2)cc1	–	–	–	–	–	–
O=C(Cc1ccccc1)N/N=C/c1cc2c(cc1Cl)OCO2	–	–	?	–	–	29µM
CCN(c1ccccc1)S(=O)(=O)c1ccc(OC)c(NC(=O)C2CC(=O)N(Cc3ccccc3)C2)c1 (stereo not drawn)	–	–	?	–	–	?
O=C(c1ccc(S(=O)(=O)N2CCOCC2)cc1)N(c1ccccn1)C1CCCCC1	–	–	?	–	–	?

Compound activity (PubChem BioAssay)
